Measured values as given in PubChem BioAssay AID602248 (The Scripps Research Institute Molecular Screening Center, 2012).
Out of some 360,000 compounds screened, about 1,700 (0.47%) were called active. What follows is part of a selection rich in actives, with near analogues and random picks from the rest. A number with no mark means an inactive call. Cut-off read from the data, not from the text of the source: active = activation above about 15%; inactive = the rest.

Assay: counter-screen for M1 agonists: effect in parental CHO-K1 cells (AID 602248);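 note: untransfected CHO-K1 host cells lacking M1 receptor as counterscreen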
Details: Fluo-8 calcium fluorescence, at 3 µM, stronger effect = higher value, scaled to maximal ATP response, vehicle zero

Compound	activation
Cc1ccc(Oc2cc(NC(=O)CCCn3nc(C)c([N+](=O)[O-])c3C)cc([N+](=O)[O-])c2)cc1	0.22%
O=C(COc1ccccc1[N+](=O)[O-])NC1CC1	1.25%
Cc1onc(-c2ccccc2)c1C(=O)N1CCN(S(=O)(=O)c2ccccc2C(F)(F)F)CC1	0.62%
O=C(CC(NC(=O)c1ccccc1)c1ccccc1)Nc1ccc(F)c(F)c1 (configuration not stated)	8.06%
Cc1cc(C)c(/C=C2\C(=O)Nc3ccccc32)[nH]1	24.4% (active)
O=C(OCCN=C1NS(=O)(=O)c2ccccc21)c1cccc([N+](=O)[O-])c1	1.57%
COc1ccc(-c2c(-c3ccc(OC)cc3O)nc(C)nc2C(F)(F)F)cc1	-0.31%
CS(=O)(=O)/C(C#N)=C/c1cccn1S(=O)(=O)c1ccc([N+](=O)[O-])cc1	0.19%
COc1cc(OC)cc(C(=O)NNC(=O)CCOc2ccccc2OC)c1	0.49%
CCc1ccccc1NC(=O)Cc1cn(C)c2ccccc12	8.41%
Cc1nc(Cl)c(C#N)c2c1CCCC2	0.61%
CC1CCCCC12NC(=O)N(CC(=O)OCc1c(F)cccc1Cl)C2=O (configuration not stated)	21.8% (active)
Cc1ccc(C)c(S(=O)(=O)N2CCN(CC(=O)Nc3ccc([N+](=O)[O-])cc3)CC2)c1	6.2%
O=C(NNC(=O)c1csc(-c2cccnc2)n1)Nc1ccc(Cl)cc1	0.53%
COc1ccc(-n2c(Cc3cccn3C)nnc2SCC(=O)Nc2cc(C)cc(C)c2)cc1	-0.02%
CC(=O)OC1CCC2(C)C(=CCC3C4CC(=O)N(O)C(=O)C4(C)CCC32)C1 (configuration not stated)	0.34%
COc1cccc(CNc2nc(NCc3ccccc3OC)nc3ccsc23)c1	8.82%
COc1ccc(OC)c(S(=O)(=O)Nc2ccccc2F)c1	0.21%
CCOC(=O)C1CCN(CCC(=O)Nc2cccc(C)c2)CC1	6.98%
O=C(CCN1C(=O)c2ccccc2C1=O)NCCCn1ccnc1	0.76%
CN(C(=O)CN1C(=O)NC(C)(CCc2ccccc2)C1=O)c1ccccc1 (configuration not stated)	1.76%
Cc1onc(-c2ccccc2)c1C(=O)NNC(=S)NC(=O)c1ccc(F)cc1	28.7% (active)
CCSc1nsc(NC(=O)Nc2cccc(C(C)=O)c2)n1	16.5% (active)

Compound	activation
CC12CCC(=O)N1C(C(=O)Nc1ccc(F)c(F)c1F)CS2 (configuration not stated)	1.59%
O=C(Oc1ccc2c(c1)CCC2)N1CCOCC1	1.59%
COc1ccc(CNC(=O)COC(=O)c2ccc(C)c(S(=O)(=O)N3CCOCC3)c2)cc1OC	3.58%
N#CC1(Nc2ccc3c4c(cccc24)CC3)CCCCC1	41% (active)
O=C(Nc1ccc2ccccc2c1)/C(=C\c1ccc2c(c1)OCO2)NC(=O)c1ccco1	1.3%
O=C(Nc1cc(Cl)ccc1N1CCOCC1)c1ccc(N2CCCC2=O)cc1	1.09%
CCOC(=O)C1CCN(Cc2nnc(-c3cccc(Br)c3)o2)CC1	16.3% (active)
Cc1cccc(C(=O)OCC(=O)Nc2sccc2C(N)=O)c1C	-0.07%
CCc1ccccc1NC(=O)CN(C)S(=O)(=O)c1ccc2c(c1)c(=O)n(C)c(=O)n2C	1.14%
Cc1cccc(NC(=O)N2CCCCCC2)c1C	0.19%
Cc1ccc(CN(Cc2cccnc2)C(=S)Nc2cccc(Cl)c2C)cc1	0.06%
COc1cc(NC(=O)COC(=O)CSc2ccc3ccccc3c2)c(C)cc1[N+](=O)[O-]	5.21%
O=C(COC(=O)c1ccc(F)cc1)NCC1COc2ccccc2O1 (configuration not stated)	1.54%
COc1ccc(OCC(=O)OCC(=O)Nc2ccc(S(=O)(=O)N3CCCCC3)cc2)cc1	0.75%
C=CCN1C2CCCC1CC(NC(=S)Nc1cccc(OC)c1)C2 (configuration not stated)	1.29%
Cc1c(C(=O)NCc2ccc(C#N)cc2)sc(=O)n1Cc1ccc(C(=O)N(C)C)cc1	-0.19%
CC(C)(C)C1CCC(=O)N2CCC[C@]2(c2ccccc2)C1 (some centres not stated)	-0.26%
COc1ccc(NC(=O)CSc2nncc(=O)n2N)cc1OC	1.17%
CC(C)NC(=O)C1(C)CCCCN1Cc1cccc(C(F)(F)F)c1 (configuration not stated)	-0.34%
CN(C)c1ccc(/C=C2\NC(=S)N(Cc3ccccc3)C2=O)cc1	27.4% (active)
O=S1(=O)CCOC[C@H](CC2CCCCC2)N1Cc1ccc(F)cc1	-0.24%
CC(=O)N1CCC(N(C(=O)Nc2ccc(Cl)cc2)C(C)C)CC1	1.09%
CC(O)CNCCOc1cccc(Oc2ccccc2)c1 (configuration not stated)	1.52%

Compound	activation
COc1ccc(-c2ccc3c(c2)C2CC3CCN2CCC#N)cc1 (configuration not stated)	4.03%
Cc1ccc(S(=O)(=O)N(C)C)cc1NC(=O)COC(=O)C1COc2ccccc2O1 (configuration not stated)	1.48%
O=C(NCc1ccco1)c1cccc(-c2ccc3nncn3c2)c1	0.29%
O=C(CCCN1CCc2[nH]c3ccc(F)cc3c2C1)c1ccc(F)cc1	24% (active)
CCCCC(CC)CNC(=O)C(=O)C1C(=O)Nc2ccccc21 (configuration not stated)	-0.65%
Cc1ccc(Cc2cncc(O)c2)cc1S(=O)(=O)O	0.27%
Cc1cc(C(=O)NNC(=S)Nc2ccccc2C)cs1	7.73%
Cc1ccc(NC(=O)COC(=O)CN2CCCCCC2=O)c(C)c1	-0.27%
Cn1nnc(NC(=S)NC(=O)c2ccccc2)n1	0.43%
Cc1nn(C)cc1N1C(=O)c2cccc3c(N)ccc(c23)C1=O	40.2% (active)
O=C(CNCc1ccc(Cl)cc1)Nc1cccc(C(=O)O)c1	18.2% (active)
CCN1/C(=C\c2ccc3ccccc3[n+]2CC)Sc2cc(C)ccc21	22.8% (active)
O=C(/C=C/c1ccc(F)cc1)NC(=S)NNC(=O)c1cccnc1	1.3%
Cc1cccc(C(=O)N2CCc3c([nH]c4ccccc34)C2CC(C)C)n1 (configuration not stated)	16.4% (active)
C(=N/N1CCN(c2ccccc2)CC1)/c1cccs1	0.31%
COc1ccc(Br)cc1CN(C)CC(=O)Nc1cc([N+](=O)[O-])ccc1OC	0.64%
N#Cc1c(-c2ccc(F)cc2)cc(C2CC2)nc1SCC(=O)c1cccs1	0.07%
O=C(O)/C=C/c1ccc(S(=O)(=O)N2CCCCCC2)cc1	-0.04%
Nc1cc(=O)n(Cc2ccccc2)c(=O)n1Cc1ccccc1	0.11%
CCNC(=O)C1(C)CCN(C(=O)c2ccccc2)C1 (configuration not stated)	-0.33%
COc1cc(C(=O)NCc2ccc(-n3cccc3)cc2)cc(OC)c1OC	7.89%
Cc1nc(N)c(Br)c(C)c1Br	-0.78%
C=CCn1c(SCC(N)=O)nnc1-c1cc2c(s1)CCC(CC)C2 (configuration not stated)	0.17%

Compound	activation
Cc1c(Cl)c([N+](=O)[O-])nn1CCCC(=O)NC(C)c1ccccc1 (configuration not stated)	-0.09%
Cc1ccc(C)c(S(=O)(=O)N2CCN(c3ncnc4sccc34)CC2)c1	15.9% (active)
O=C(CSc1ccc(-c2ccc(F)cc2)nn1)Nc1ccc2c(c1)OCCO2	6.26%
CCOC(=O)COc1ccc(Cl)cc1C1NC(=O)NC(C)=C1C(C)=O (configuration not stated)	0.08%
COCc1c(N)c(C)nc(Cl)c1C#N	16.9% (active)
O=C(NCc1ccccc1)C1CCCN(S(=O)(=O)c2cccs2)C1 (configuration not stated)	0.58%
COCCCNC(=S)NC(=O)c1ccc([N+](=O)[O-])cc1	0.19%
Cc1ccc(S(=O)(=O)N2CCC3(CC2)OCCO3)c(C)c1	0.97%
O=C(CN1C(=O)CSC1=O)N1CCCC(Nc2ccc(F)cc2)C1 (configuration not stated)	1.24%
O=C(Nc1cc(S(=O)(=O)N2CCCCC2)ccc1Cl)C1COc2ccccc2O1 (configuration not stated)	3.15%
O=S1(=O)CC(N2CCN(CCO)CC2)CN1C1CCCC1 (configuration not stated)	0.24%
S=C1Nc2cc(Cl)ccc2Sc2ccccc21	1.17%
COc1ccc(C(=O)OCC(=O)Nc2cccc(C(C)=O)c2)cc1OC	2.14%
O=S(=O)(Nc1ccccc1)c1ccc(NS(=O)(=O)c2cccs2)cc1	1.02%
O=C(O)c1ccc(S(=O)(=O)N2CCOCC2)o1	-0.58%
Nc1ccc2nc3c(=O)[nH]c(=S)[nH]c3nc2c1	21.2% (active)
Cc1ccc(S(=O)(=O)N(C)CC(=O)NCCc2c[nH]c3ccccc23)cc1	6.95%
N#Cc1c(-c2ccccc2)c(-c2ccccc2)n[nH]c1=O	-0.04%
O=C(O)C(NS(=O)(=O)c1cccc2nsnc12)c1ccccc1 (configuration not stated)	0.41%
COc1ccc(CCNC(=O)C(=O)NCC2CCNCC2)cc1OC	1.91%
O=C(CN(CC1CCCO1)C(=O)CNS(=O)(=O)c1ccc(F)cc1)NCc1ccco1 (configuration not stated)	1.1%
O=C(Cn1ccc([N+](=O)[O-])n1)NCc1cccs1	0.12%
O=C(CCCN=C1NS(=O)(=O)c2ccccc21)OCC(=O)c1ccc(F)c(F)c1	16.5% (active)

Compound	activation
O=C1NC[C@H](CCCCN2C[C@H](Cc3ccc(O)cc3)N(CCc3ccccc3)C(=O)C2=O)N(CCc2ccccc2)C1=O	0.62%
Cc1ccc(S(=O)(=O)n2cccc2CO)cc1	-0.4%
CCCc1c(C(=O)N/N=C(\C)CCc2ccc(OC)cc2)nnn1-c1nonc1N	0.32%
CN(C)CCCCCN(C)Cc1cc2ccccc2o1	0%
CSc1nc(C)nc2c1c(=O)n(C)c(=O)n2C	-0.23%
Cc1ccc(NC(=O)CC2S/C(=N/N=C3\CCCc4ccccc43)NC2=O)cc1 (configuration not stated)	12.4%
CN(c1ccc(OCC(=O)NC2=NCCS2)cc1)S(=O)(=O)c1ccc(F)cc1	6.36%
CC12CN3CC(C)(CN(C1)C3c1ccc(Cl)cc1Cl)C2=O (configuration not stated)	-0.45%
Cc1c(Cl)cccc1NC(=S)N(Cc1ccccc1)Cc1cccnc1	0.16%
Cc1ccc(NC(=O)COC(=O)CCc2nc3ccccc3n2-c2ccccc2)c(C)c1	-0.22%
Oc1ccc2ccc3cccc[n+]3c2c1	25.3% (active)
N#CC1(Nc2ccc(-c3ccc(Cl)cc3)cc2)CCCC1	0.41%
CN(Cc1cccnc1)C(=O)c1cc(COc2ccc3ncccc3c2)on1	17.9% (active)
CCCc1ccc(C(=O)COC(=O)CN2C(=O)NC3(CCCCC3C)C2=O)cc1 (configuration not stated)	5.23%
CC(C)(c1ccccc1)c1ccc(OCCN)cc1	16.5% (active)
Cc1ccc(S(=O)(=O)N(C)c2ccc(OCC(=O)NC3=NCCS3)cc2)cc1	22.6% (active)
CC(=O)c1cccc(NC(=O)[C@@H](NC(N)=O)C(C)C)c1	-0.09%
CCOC(=O)N1C(=O)C[C@](Sc2ccc(C)cc2)(C(=O)OC)[C@H]1c1ccccc1	1.19%
CC(=O)Oc1ccc(Cn2c(C)c(C(=O)NCc3ccc(C#N)cc3)sc2=O)cc1	31.7% (active)
Cc1ccc(C(=O)N/C(=C/c2ccco2)C(=O)NCCc2c[nH]c3ccccc23)cc1C	1.71%
